Test results reported in PubChem BioAssay (NCATS).
Values without a mark were called inactive. Results filed as inconclusive are left out. Where a call stands in place of a potency, no number is given. Active and inactive are the calls of the source. Unless noted, the call rests on the fitted dose curve; in most records, active means well fitted curve in the direction sought with a large enough effect; inconclusive means small, poorly fitted or top-dose-only effect, or another doubt; inactive means no such curve, though single readings can be large; an effect the other way counts as inactive or inconclusive.

Key:
[1] = target: Rap guanine nucleotide exchange factor 3 (Homo sapiens) (UniProt O95398); experiment: Confirmatory qHTS for antagonist of cAMP-regulated guanine nucleotide exchange factor 3 (EPAC1) (AID 1645880); further: nearly all actives have a fitted effect of over 55% in size
Chain of Rap guanine nucleotide exchange factor 3 (Homo sapiens) (O95398 whole entry, looked up): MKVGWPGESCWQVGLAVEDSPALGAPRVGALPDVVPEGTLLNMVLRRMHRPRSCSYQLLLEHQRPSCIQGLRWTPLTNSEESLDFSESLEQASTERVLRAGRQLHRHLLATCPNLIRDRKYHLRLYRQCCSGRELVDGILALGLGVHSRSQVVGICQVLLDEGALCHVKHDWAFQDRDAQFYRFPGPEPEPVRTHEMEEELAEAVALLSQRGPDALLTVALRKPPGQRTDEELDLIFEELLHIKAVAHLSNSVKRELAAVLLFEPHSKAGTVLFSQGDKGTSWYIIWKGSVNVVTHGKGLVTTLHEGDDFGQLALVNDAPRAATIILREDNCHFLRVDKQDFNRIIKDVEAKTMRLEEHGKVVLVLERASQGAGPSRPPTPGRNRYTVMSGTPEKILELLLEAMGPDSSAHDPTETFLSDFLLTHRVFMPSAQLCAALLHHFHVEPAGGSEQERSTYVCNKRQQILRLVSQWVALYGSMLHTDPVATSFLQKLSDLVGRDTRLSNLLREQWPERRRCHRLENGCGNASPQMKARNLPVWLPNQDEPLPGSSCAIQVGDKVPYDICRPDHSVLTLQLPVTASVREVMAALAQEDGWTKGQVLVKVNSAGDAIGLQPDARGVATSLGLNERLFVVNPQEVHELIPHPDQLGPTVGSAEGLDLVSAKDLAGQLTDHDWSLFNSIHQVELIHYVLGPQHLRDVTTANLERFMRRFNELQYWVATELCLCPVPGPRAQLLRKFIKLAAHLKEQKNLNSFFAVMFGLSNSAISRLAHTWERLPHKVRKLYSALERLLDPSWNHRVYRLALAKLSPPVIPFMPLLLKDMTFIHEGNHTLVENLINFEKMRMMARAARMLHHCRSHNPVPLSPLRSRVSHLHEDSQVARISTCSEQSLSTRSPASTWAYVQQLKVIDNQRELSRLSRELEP
Outline: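 Released BODIPY-GDP fluoresces less than Rap1-bound BODIPY-GDP; the signal is followed at 480/540 nm at 5-min intervals over 30 min, after 5 min at room temperature. Reactions contain 100 nM EPAC1, 250 nM RAP1B-BODIPY-GDP and 50 uM GDP; results are normalized to ATA and DMSO.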

[2] = target: Rap guanine nucleotide exchange factor 4 (Homo sapiens) (UniProt Q8WZA2); experiment: Confirmatory qHTS for antagonist of cAMP-regulated guanine nucleotide exchange factor 4 (EPAC2) (AID 1645885); further: nearly all actives have a fitted effect of over 25% in size; further: potency means the concentration at half of the fitted maximal effect
Chain of Rap guanine nucleotide exchange factor 4 (Homo sapiens) (Q8WZA2 whole entry, looked up): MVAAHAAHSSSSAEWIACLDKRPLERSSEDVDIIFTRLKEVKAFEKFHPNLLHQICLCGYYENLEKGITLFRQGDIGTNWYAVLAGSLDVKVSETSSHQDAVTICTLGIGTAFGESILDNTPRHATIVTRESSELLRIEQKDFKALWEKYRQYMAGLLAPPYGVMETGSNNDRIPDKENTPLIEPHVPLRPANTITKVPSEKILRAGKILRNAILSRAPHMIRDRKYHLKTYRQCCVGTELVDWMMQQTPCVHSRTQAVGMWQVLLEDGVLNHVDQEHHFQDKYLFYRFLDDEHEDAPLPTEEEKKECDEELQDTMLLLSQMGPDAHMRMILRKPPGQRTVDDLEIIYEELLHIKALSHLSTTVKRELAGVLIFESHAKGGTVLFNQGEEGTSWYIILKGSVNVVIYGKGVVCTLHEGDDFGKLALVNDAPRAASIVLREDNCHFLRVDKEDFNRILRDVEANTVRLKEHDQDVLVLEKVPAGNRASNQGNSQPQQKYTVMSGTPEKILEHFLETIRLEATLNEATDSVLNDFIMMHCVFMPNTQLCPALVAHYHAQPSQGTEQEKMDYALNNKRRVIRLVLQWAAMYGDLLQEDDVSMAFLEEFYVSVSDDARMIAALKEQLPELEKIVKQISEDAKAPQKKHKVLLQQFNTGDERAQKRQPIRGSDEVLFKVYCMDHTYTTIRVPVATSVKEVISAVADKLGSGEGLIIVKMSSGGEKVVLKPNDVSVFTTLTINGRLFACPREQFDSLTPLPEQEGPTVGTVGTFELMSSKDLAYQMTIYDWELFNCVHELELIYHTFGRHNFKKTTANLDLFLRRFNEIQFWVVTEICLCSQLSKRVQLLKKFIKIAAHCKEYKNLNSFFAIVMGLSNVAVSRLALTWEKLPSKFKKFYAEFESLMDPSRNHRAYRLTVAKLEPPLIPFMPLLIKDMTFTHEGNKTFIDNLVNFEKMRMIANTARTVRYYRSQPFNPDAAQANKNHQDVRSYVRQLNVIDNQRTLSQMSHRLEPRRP

[3] = target: Rap guanine nucleotide exchange factor 3 (Homo sapiens) (UniProt O95398); experiment: Counterscreen qHTS for antagonist of cAMP-regulated guanine nucleotide exchange factor 3 (EPAC1) (AID 1645888)
Outline: (§1)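 Rap1B–BODIPY-GDP (250 nM) with 50 uM GDP; compounds pin-transferred to 9.74 nM–152 uM final (activator) or from 7.32 nM upwards (inhibitor). Fluorescence Ex/Em 480/540 nm read at 5 and 30 min, then after adding cAMP or buffer, at room temperature.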

[4] = target: Rap guanine nucleotide exchange factor 3 (Homo sapiens) (UniProt O95398); experiment: Counterscreen qHTS for agonist of cAMP-regulated guanine nucleotide exchange factor 3 (EPAC1) (AID 1645889); further: nearly all actives have a fitted effect of over 40% in size; further: potency means the concentration at half of the fitted maximal effect
Outline: as §1

[5] = target: Rap guanine nucleotide exchange factor 4 (Homo sapiens) (UniProt Q8WZA2); experiment: Confirmatory qHTS for agonist of cAMP-regulated guanine nucleotide exchange factor 4 (EPAC2) (AID 1645884);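 further: nucleotide exchange releases bodipy-GDP from Rap1 and this lowers its fluorescence; nearly all actives have a fitted effect of over 65% in size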; further: potency means the concentration at half of the fitted maximal effect
[6] = target: Rap guanine nucleotide exchange factor 3 (Homo sapiens) (UniProt O95398); experiment: Confirmatory qHTS for agonist of cAMP-regulated guanine nucleotide exchange factor 3 (EPAC1) (AID 1645881);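 further: EPAC1 catalysed release of BODIPY-GDP from Rap1B seen as fluorescence loss; nearly all actives have a fitted effect of over 75% in size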
[7] = target: Tumor susceptibility gene 101 protein (Homo sapiens) (UniProt Q99816); experiment: qHTS Assay for Iinhibitors of HIV-1 Budding by Blocking the Interaction of PTAP/TSG101: Hit Validation (AID 651600); further: nearly all actives have a fitted effect of over 70% in size; further: potency means the concentration at half of the fitted maximal effect
Chain of Tumor susceptibility gene 101 protein (Homo sapiens) (Q99816 whole entry, looked up, the tested form may be a part): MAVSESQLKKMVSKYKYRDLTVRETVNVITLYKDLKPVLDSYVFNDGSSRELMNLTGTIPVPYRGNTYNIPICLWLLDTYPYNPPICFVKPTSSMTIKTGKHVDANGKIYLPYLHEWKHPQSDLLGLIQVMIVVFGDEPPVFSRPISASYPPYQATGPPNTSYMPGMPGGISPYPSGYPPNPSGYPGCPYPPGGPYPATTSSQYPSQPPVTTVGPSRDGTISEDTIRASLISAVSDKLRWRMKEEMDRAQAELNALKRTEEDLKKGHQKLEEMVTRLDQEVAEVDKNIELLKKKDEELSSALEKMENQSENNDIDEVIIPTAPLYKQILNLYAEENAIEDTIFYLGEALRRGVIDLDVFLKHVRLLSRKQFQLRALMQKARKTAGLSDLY
Outline: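 Fluorescence polarization binding assay: Tsg101 binding domain (10 uM) mixed with compounds and FITC-labeled PTAP peptide (50 nM) in HEPES pH 7.5, 0.15 M NaCl, 0.01% Tween 20, EDTA, TCEP; 20 min at r.t.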

[8] = target: Glucocorticoid receptor (Homo sapiens) (UniProt P04150); experiment: GR-GFP Redistribution (AID 450;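 active means compounds whose dose series gives a full or clear partial fitted curve of increased nuclear translocation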; further: potency means the concentration at half of the fitted maximal effect); conditions: U2OS GR-GFP nuclear translocation, laser cytometry, 2 h
[9] = target: Guanine nucleotide-binding protein G(i) subunit alpha-1 (Homo sapiens) (UniProt P63096); experiment: qHTS Assay for Inhibitors of RGS12 GoLoco Motif Activity (Green Fluorophore) (AID 879);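 further: negative values mean loss of peptide binding seen as reduced polarization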
Chain of Guanine nucleotide-binding protein G(i) subunit alpha-1 (Homo sapiens) (P63096 whole entry, looked up): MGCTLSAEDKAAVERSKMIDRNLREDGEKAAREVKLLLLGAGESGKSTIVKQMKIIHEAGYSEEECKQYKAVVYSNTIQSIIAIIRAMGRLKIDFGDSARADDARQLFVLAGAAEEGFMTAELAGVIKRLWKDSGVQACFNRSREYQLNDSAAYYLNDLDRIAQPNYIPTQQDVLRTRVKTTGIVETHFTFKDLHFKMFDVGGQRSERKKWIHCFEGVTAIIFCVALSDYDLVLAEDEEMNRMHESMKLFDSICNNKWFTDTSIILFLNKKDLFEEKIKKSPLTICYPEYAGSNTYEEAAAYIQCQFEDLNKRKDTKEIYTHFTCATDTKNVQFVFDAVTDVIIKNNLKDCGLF
Outline: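 A drop in FITC polarization marked displacement of the FITC-tagged RGS12 GoLoco peptide (10 nM) from Gαi1 (50 nM). Compounds were incubated 10 min at room temperature in Tris pH 7.5 buffer containing 150 mM NaCl, 0.1 mM GDP and 0.05% NP40; unlabeled peptide titration served as control.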

[10] = target: Muscarinic acetylcholine receptor M1 (Rattus norvegicus) (UniProt P08482); experiment: qHTS Assay for Antagonists of Acetylcholine Muscarinic M1 Receptor: Kinetic Measurement of Intracellular Calcium Response (AID 943);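 further: Fluo-4 calcium signal as peak divided by basal fluorescence over 4 min; series mostly up to about 35 µM; nearly all actives have a fitted effect of over 75% in size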
Chain of Muscarinic acetylcholine receptor M1 (Rattus norvegicus) (P08482 whole entry, looked up): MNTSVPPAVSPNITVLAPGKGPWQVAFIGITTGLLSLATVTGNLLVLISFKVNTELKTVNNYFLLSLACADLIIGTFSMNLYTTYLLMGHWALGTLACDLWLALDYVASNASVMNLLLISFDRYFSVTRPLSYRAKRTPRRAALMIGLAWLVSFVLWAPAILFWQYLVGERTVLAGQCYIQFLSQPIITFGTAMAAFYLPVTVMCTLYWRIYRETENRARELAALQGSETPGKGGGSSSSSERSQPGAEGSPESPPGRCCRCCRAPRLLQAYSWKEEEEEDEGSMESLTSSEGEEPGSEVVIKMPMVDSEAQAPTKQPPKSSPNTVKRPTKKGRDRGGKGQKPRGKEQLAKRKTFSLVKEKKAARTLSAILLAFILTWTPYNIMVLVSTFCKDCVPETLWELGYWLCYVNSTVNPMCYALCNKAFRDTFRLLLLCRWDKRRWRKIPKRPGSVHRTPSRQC
Outline: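 Antagonism is measured as inhibition of the carbachol-evoked calcium rise in CHO cells transfected with rat M1. Cells are dye-loaded, exposed to compound for 10 min, then stimulated with 100 nM carbachol (EC80).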

[11] = target: Pyruvate kinase PKM (Homo sapiens) (UniProt P14618); experiment: qHTS Assay for Activators of Human Muscle Pyruvate Kinase (AID 954; active means well fitted curve in the direction sought with a large enough effect, not every such curve was filed as active)
Chain of Pyruvate kinase PKM (Homo sapiens) (P14618 whole entry, looked up): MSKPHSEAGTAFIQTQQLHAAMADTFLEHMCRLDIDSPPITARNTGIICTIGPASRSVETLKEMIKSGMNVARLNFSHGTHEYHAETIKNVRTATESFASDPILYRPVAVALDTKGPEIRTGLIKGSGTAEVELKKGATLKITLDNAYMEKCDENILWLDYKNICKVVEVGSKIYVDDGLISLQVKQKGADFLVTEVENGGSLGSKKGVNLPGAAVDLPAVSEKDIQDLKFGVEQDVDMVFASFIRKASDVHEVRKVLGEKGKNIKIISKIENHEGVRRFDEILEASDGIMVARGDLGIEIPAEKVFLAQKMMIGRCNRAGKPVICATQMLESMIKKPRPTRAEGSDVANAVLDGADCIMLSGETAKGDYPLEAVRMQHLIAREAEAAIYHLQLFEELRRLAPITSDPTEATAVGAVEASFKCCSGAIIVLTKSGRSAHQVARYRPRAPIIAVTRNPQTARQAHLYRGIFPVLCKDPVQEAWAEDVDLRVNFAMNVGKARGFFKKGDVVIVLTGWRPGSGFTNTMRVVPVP
Outline: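 Screening used highly purified human pyruvate kinase M2 under submaximal activity, with PEP at its Km and ADP below Km. After an hour at room temperature, ATP was read by luciferase luminescence.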

[12] = target: Alpha-galactosidase (Coffea arabica) (UniProt Q42656); experiment: Counterscreen for Glucocerebrosidase Inhibitors: qHTS Assay for Coffee Bean alpha-Galactosidase at pH 4.5 (AID 957); further: series mostly up to about 77 µM
Chain of Alpha-galactosidase (Coffea arabica) (Q42656 whole entry, looked up): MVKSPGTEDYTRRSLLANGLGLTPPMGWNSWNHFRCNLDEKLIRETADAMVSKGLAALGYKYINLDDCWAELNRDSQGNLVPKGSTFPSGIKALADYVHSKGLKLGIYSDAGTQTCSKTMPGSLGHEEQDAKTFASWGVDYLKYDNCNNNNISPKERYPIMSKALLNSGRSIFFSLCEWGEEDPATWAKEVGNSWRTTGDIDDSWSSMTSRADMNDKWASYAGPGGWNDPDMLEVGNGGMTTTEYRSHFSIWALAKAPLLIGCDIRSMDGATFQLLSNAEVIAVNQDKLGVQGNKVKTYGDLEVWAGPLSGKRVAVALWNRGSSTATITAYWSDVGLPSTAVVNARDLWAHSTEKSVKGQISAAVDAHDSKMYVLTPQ
Outline: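 Enzyme is added first (2 nM final), then compounds titrated from 0.7 nM to 77 uM, then 80 uM 4-methylumbelliferyl alpha-D-galactopyranoside; after 20 min at room temperature a pH 10 NaOH/glycine stop precedes fluorescence reading at 365/440 nm.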

[13] = target: Alpha-galactosidase A (Homo sapiens) (UniProt P06280); experiment: Counterscreen for Glucocerebrosidase Inhibitors: qHTS Assay for Human alpha-Galactosidase at pH 4.5 (AID 992)
Chain of Alpha-galactosidase A (Homo sapiens) (P06280 whole entry, looked up): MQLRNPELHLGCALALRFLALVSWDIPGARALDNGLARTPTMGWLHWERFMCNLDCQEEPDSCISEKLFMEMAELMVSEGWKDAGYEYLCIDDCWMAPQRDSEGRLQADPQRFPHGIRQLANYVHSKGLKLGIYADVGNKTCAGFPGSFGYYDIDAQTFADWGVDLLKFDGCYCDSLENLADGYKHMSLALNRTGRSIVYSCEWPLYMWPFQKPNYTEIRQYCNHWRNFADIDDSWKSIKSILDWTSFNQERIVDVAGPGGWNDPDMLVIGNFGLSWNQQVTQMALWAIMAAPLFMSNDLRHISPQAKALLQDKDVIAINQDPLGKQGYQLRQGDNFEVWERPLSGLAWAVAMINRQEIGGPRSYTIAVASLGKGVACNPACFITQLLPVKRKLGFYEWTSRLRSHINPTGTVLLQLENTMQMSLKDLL
Outline: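 Each compound is preincubated briefly with 2 nM enzyme before substrate addition (80 uM); plates then sit 20 min at ambient temperature, are quenched with 1M NaOH/1M glycine, and read fluorometrically.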

[14] = target: alpha-glucosidase (Oryza sativa, rice) (UniProt Q653V4); experiment: Counterscreen for Glucocerebrosidase Inhibitors: qHTS Assay for Rice alpha-Glucosidase at pH 5.0 (AID 997)
Outline: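 Endpoint fluorogenic assay at pH 5.0: compounds (0.7 nM to 77 uM) titrated against 4 nM rice enzyme and 400 uM 4-MU-alpha-glucoside for 20 min at room temperature; NaOH/glycine stop, read ex 365/em 440 nm, Hill-fitted AC50.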

[15] = target: DNA dC->dU-editing enzyme APOBEC-3G (Homo sapiens) (UniProt Q9HC16); experiment: qHTS for inhibitors of Vif-A3G interactions: Validation (AID 588379)
Chain of DNA dC->dU-editing enzyme APOBEC-3G (Homo sapiens) (Q9HC16 whole entry, looked up): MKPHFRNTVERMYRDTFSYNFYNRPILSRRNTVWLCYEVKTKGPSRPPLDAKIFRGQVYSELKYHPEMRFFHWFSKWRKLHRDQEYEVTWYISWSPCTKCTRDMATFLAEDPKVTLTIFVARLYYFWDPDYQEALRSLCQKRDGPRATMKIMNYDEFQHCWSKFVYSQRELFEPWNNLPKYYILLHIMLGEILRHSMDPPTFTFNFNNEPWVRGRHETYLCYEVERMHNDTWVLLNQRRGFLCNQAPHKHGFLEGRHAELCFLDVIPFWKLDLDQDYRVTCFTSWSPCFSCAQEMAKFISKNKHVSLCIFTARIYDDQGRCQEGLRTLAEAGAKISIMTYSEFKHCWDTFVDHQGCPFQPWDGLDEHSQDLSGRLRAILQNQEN
Outline: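 Yellow fluorescence (Ex 488, Em 500-530) of Vif-coexpressing HeLa A3G-eYFP cells, scanned by Acumen cytometer, reports blocked A3G degradation. Cells plated at 700/well overnight at 37 deg C before compound addition, then a further overnight compound incubation at 37 deg C.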

Cc1cccc(-n2c(O)c(/C=C/C=Nc3ccccc3)c(=O)[nH]c2=O)c1
Potency [1]: inactive | Potency [2]: 33.8 µM (active) | outcome [3]: inactive | Potency [4]: 39.8 µM (active)

O=[N+]([O-])c1ccc(N2CCCCCC2)c2nonc12
Potency [1]: inactive | Potency [5]: 100 µM (active) | Potency [2]: inactive | outcome [3]: inactive | Potency [4]: 25.1 µM (active)

O=C1NC(=O)N(Cc2ccccc2)C(=O)/C1=C\C=C\c1ccco1
Potency [6]: inactive | activation [5]: 12.1% [at 17.1 µM, percent relative to cAMP agonist control] | activity change, negative = inhibition [2]: 2.97% [at 12.7 µM] | activity change, negative = inhibition [3]: -17.1% [at 30.8 µM]

Cn1cc(/C=C2\C(=O)NC(=O)N(c3ccccc3)C2=O)c2ccccc21
Potency [1]: inactive | Potency [5]: 112 µM (active) | Potency [2]: 95.3 µM (active) | Potency [4]: inactive

CCCNC1=C(C)C(=O)C2=C(C1=O)C(COC(N)=O)[C@]1(OC)C3NC3CN21 (some centres undefined)
Potency [6]: inactive | Potency [5]: inactive | Potency [2]: inactive | outcome [3]: inactive

COc1ccc(CN2C(=O)NC(=O)/C(=C\c3ccco3)C2=O)cc1
Potency [6]: inactive | Potency [5]: inactive | Potency [2]: inactive | outcome [3]: inactive

Nc1ccc2ccc3cccc[n+]3c2c1
Potency [7]: 4.11 µM (active) | Potency [1]: inactive | Potency [5]: 100 µM (active) | Potency [2]: inactive | Potency [4]: 39.8 µM (active)

CCOC(=O)[C@]12Cc3cc(Cl)ccc3[C@H]1N(C(C)C)C(=O)c1ccccc12
Potency [6]: inactive | Potency [5]: inactive | Potency [2]: 21.3 µM (active) | outcome [3]: inactive

O=C1NC(=O)N(Cc2ccco2)C(=O)/C1=C\c1cccn1CCOc1ccc(Cl)cc1
Potency [6]: inactive | activation [5]: 1.56% [at 17.1 µM, percent relative to cAMP agonist control] | activity change, negative = inhibition [2]: -27.2% [at 12.7 µM] | activity change, negative = inhibition [3]: -25.1% [at 30.8 µM]

CN1/C(=C\C=C2C(=O)NC(=S)NC2=O)C(C)(C)c2ccccc21
Potency [7]: inactive | Potency [1]: inactive | Potency [5]: 100 µM (active) | Potency [2]: inactive | outcome [3]: inactive

O=c1[nH]c(=S)n(-c2ccccc2F)c(O)c1C=Nc1ccc(N2CCOCC2)cc1
Potency [1]: inactive | activation [5]: 4.59% [at 17.1 µM, percent relative to cAMP agonist control] | activity change, negative = inhibition [2]: -15.3% [at 12.7 µM] | activity change, negative = inhibition [3]: -4.47% [at 30.8 µM] | activation [4]: 32% [at 30.8 µM]

Cn1cccc1/C=C1/C(=O)NC(=O)N(Cc2ccc(F)cc2)C1=O
Potency [6]: inactive | Potency [5]: inactive | Potency [2]: inactive

CC(=O)C1C2c3ccccc3O[C@@]1(C)N=c1s/c(=C/c3ccoc3)c(=O)n12 (some centres undefined)
Potency [6]: inactive | Potency [5]: inactive | Potency [2]: inactive

Cc1cccc(CN2C(=O)CN=C(c3ccccc3)c3ccccc32)c1
Potency [1]: inactive | Potency [5]: inactive | activity change, negative = inhibition [2]: 15.3% [at 12.7 µM] | outcome [3]: inactive

COc1cc2c(cc1OC)-c1c(OC)c(OC)cc3c1[C@H](C2)N(C)CC3
Potency [6]: inactive | activation [5]: 9.51% [at 17.1 µM, percent relative to cAMP agonist control] | activity change, negative = inhibition [2]: -6.31% [at 12.7 µM]

Cc1ccccc1-c1nc(CN2C(=O)CN=C(c3ccccc3)c3ccccc32)c(C)o1
Potency [6]: inactive | Potency [5]: inactive | outcome [3]: inactive

Nc1c2c(nc3sc4c(c13)CCCC4)CCCC2
Potency [6]: inactive | activation [5]: 3.84% [at 17.1 µM, percent relative to cAMP agonist control] | activity change, negative = inhibition [2]: -3.15% [at 12.7 µM] | activation [4]: 3.23% [at 30.8 µM]

CCn1nc(/C=C/c2ccccc2)nc2c(=O)n(C)c(=O)nc1-2
Potency [6]: inactive | Potency [5]: inactive | outcome [3]: inactive | Potency [4]: inactive

COP(=O)(/C=C(\Cl)c1ccccc1)/C=C(\Cl)c1ccccc1
Potency [6]: inactive | Potency [5]: inactive | Potency [2]: inactive | outcome [3]: inactive | Potency [4]: inactive

Cn1cccc1/C=C1/C(=O)NC(=O)N(Cc2ccccc2)C1=O
Potency [6]: inactive | Potency [5]: inactive | Potency [2]: inactive | Potency [4]: inactive

CCCCN1C(=O)/C(=C\c2ccco2)C(=O)N(CCc2ccccc2)C1=O
Potency [6]: inactive | Potency [5]: inactive | Potency [2]: inactive | outcome [3]: inactive | Potency [4]: inactive

COc1ccc(N2C(=O)/C(=C/C=C/c3ccccc3[N+](=O)[O-])C(=O)NC2=S)cc1
Potency [6]: inactive | activation [5]: 17.4% [at 17.1 µM, percent relative to cAMP agonist control] | activity change, negative = inhibition [2]: 0.334% [at 12.7 µM] | activity change, negative = inhibition [3]: 15.6% [at 30.8 µM] | activation [4]: 4.75% [at 30.8 µM]

CCOC(=O)[C@]12Cc3ccccc3[C@H]1N(C(C)C)C(=O)c1cc(OC)ccc12
Potency [6]: inactive | activation [5]: 1.3% [at 17.1 µM, percent relative to cAMP agonist control] | activity change, negative = inhibition [2]: -28.9% [at 12.7 µM] | activity change, negative = inhibition [3]: -13.8% [at 30.8 µM]

CCCCCCC(C)(C)c1ccc([C@@H]2C[C@H](O)CC[C@@H]2CCCO)c(O)c1
Potency [8]: > 46 µM | outcome [9]: inactive | Potency [10]: inactive | outcome [11]: inactive | outcome [12]: inactive | outcome [13]: inactive | outcome [14]: inactive | outcome [15]: inactive | Potency [6]: inactive | Potency [5]: inactive | Potency [2]: 35 µM (active)

O=C1NC(=O)N(Cc2ccc(F)cc2)C(=O)/C1=C\c1ccoc1
Potency [6]: inactive | Potency [2]: inactive

Cc1cc(/C=C2\C(=O)NC(=O)N(Cc3ccccc3Cl)C2=O)c(C)n1-c1ccc(C(=O)O)cc1
Potency [6]: inactive | activation [5]: -9.15% [at 17.1 µM, percent relative to cAMP agonist control] | activity change, negative = inhibition [2]: -6.02% [at 12.7 µM] | activity change, negative = inhibition [3]: 4.25% [at 30.8 µM]

COc1cccc(C(c2nnnn2C2CCCCC2)N2CCC3(CC2)C(=O)NCN3c2ccccc2)c1OC (centres undefined)
Potency [6]: inactive | Potency [5]: inactive | outcome [3]: inactive

CCOC(=O)[C@]12Cc3cc(OC)ccc3[C@H]1N(C1CCCCC1)C(=O)c1ccccc12
Potency [6]: inactive | Potency [5]: inactive | outcome [3]: inactive | Potency [4]: inactive

O=C1NC(=O)N(Cc2ccccc2)C(=O)/C1=C\c1ccco1
Potency [6]: inactive | activation [5]: 4.68% [at 17.1 µM, percent relative to cAMP agonist control] | activity change, negative = inhibition [2]: 4.49% [at 12.7 µM] | activity change, negative = inhibition [3]: 0.623% [at 30.8 µM] | activation [4]: 12.3% [at 30.8 µM]
